# Screens from PubChem BioAssay.
# Only some compounds are listed: those with a hit (about 19% of all), similar ones and a draw of the others.
# TDP1 cell noCPT – qHTS for Inhibitors of human tyrosyl-DNA phosphodiesterase 1 (TDP1): qHTS in cells in absence of CPT. AID 686978, 2013. 420,000 tested, 15% active. Potency, µM (top dose mostly 46.2 µM), usual class: inhibitors. DT40 Tdp1-/- hTDP1 cells, no CPT, ATP luminescence, 48 h; also: nearly all actives have a fitted effect of over 55% in size
#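 Cells were dispensed at 400 per well, compounds added by pin tool, plates incubated ≥48 hr at 37 °C, then CellTiter-Glo added for 30 min at room temperature before luminescence reading. Line: DT40 Tdp1-/- complemented with hTDP1; camptothecin omitted.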
# IL1B secr inh – inhibitors of inflammasome signaling (IL-1 beta secretion); THP-1 LPS/ATP IL-1B secretion, AlphaLISA, 16 h; active compounds read low; activity change, % at 57.5 µM; 360,000 tested, 4.7% active; in the data active = activity change below about -50%; inconclusive = mostly about -30% to -49%
#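 Secreted IL-1B measured by AlphaLISA bead assay after 16 h compound exposure of THP-1 cells; compounds (final up to 57.5 uM) added 1 h before LPS (250 ng/mL) and ATP (1.25 mM) stimulation; lower signal means less secretion.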
# TDP1 cell CPT – DT40-hTDP1 cell growth loss with CPT; 420,000 tested, 12% active; Potency, µM (top dose mostly 46.2 µM), actives largely listed as inhibitors; AID 686979; chicken DT40 Tdp1-/-;hTDP1 cells + 20 nM CPT, ATP luminescence, 48 h; also: nearly all actives have a fitted effect of over 55% in size
#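 Cell growth measured by CellTiter-Glo luminescence after a minimum 48 h, 37 C compound exposure with 20 nM CPT in Tdp1-knockout DT40 cells stably expressing hTDP1, seeded 400/well; qHTS titration format.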
# HT1080 IDH1KD tx – toxicity to HT-1080 IDH1 knockdown cells (counter line); HT-1080 IDH1 knockdown viability, ATP luminescence, 48 h; 360,000 tested, 2% active; Potency, µM (titrated, usually from 46.1 µM), usual class: cytotoxic; AID 686971
#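 Assay cells: HT-1080 with IDH1 knockdown, 750 per well, RPMI/5% FBS. Exposure: 48 h at 37 °C following 2 h pre-incubation. Read: CellTiter-Glo luminescence; fitted concentration-response, curve class assigned.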
# HT1080-NT tox – kills 2HG-producing HT-1080-NT fibrosarcoma cells; HT-1080-NT fibrosarcoma viability, CellTiter-Glo ATP luminescence, 48 h; Potency, µM (highest dose often 46.1 µM), usual class: cytotoxic; 360,000 tested, 1.6% active; AID 686970;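 also: NT is the 2HG producing partner of a matched IDH1 knockdown line; nearly all actives have a fitted effect of over 55% in size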
#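 Toxicity toward the 2HG-producing NT line was scored as %Activity, normalised to DMSO and no-cell wells, from CellTiter-Glo luminescence after 48 hours' treatment.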
# Hits are given with their value; 0 = inactive; ? = inconclusive; - = no result given; [ ] = another dose, or the depositor's remark. Unless noted, calls follow the shape of the dose curve; as a rule, active = well fitted curve in the direction sought with a large enough effect; inconclusive = small, poorly fitted or top-dose-only effect, or another doubt; inactive = no such curve, though single readings can be large; an effect the other way counts as inactive or inconclusive.
SMILES,TDP1 cell noCPT,IL1B secr inh,TDP1 cell CPT,HT1080 IDH1KD tx,HT1080-NT tox
Cc1cc(N2CCCC2)nc(SCC(=O)c2ccccc2)n1,23.1µM,0,?,0,0
CC1C(=O)N(Cc2cn(CC3CCCCC3)nn2)CCS(=O)(=O)N1Cc1ccc(-c2ccc(Cl)cc2)cc1 (stereo not drawn),8.2µM,0,16µM,16µM,?
CC(=O)c1ccc2c(c1)C1C=CCC1C(c1ccncc1)N2 (stereo not drawn),?,0,0,0,0
COc1ccc(CCNC(=O)C2CCN(Cc3nc(-c4cccc(Cl)c4)oc3C)CC2)cc1OC,21µM,0,18µM,0,0
O=C(NCCCN1CCOCC1)NC1CCCCC1,?,0,0,0,0
Cc1n[nH]c(C)c1CCc1nc2c3ccccc3nc(SCC(=O)Nc3ccccc3F)n2n1,?,0,?,?,?
COC(=O)CN1C(C(=O)c2ccccc2)=C(OC(=O)c2ccc(F)cc2)c2ccccc2S1(=O)=O,0,-,16.4µM,-,-
COc1cc(Nc2ncc3c(n2)CCN(Cc2cc(Br)cs2)C3)cc(OC)c1,23µM,-,16µM,-,-
C=C(C)Cn1c2ccc(NC(=O)NCc3ccc(F)cc3)cc2c(=O)n1C,0,0,0,0,0
O=C(c1ccc(S(=O)(=O)N2CCCCCC2)cc1)N(c1ccccn1)C1CCCCC1,?,0,?,0,0
CCOc1ccc(CCN2C(=S)N([C@@H](Cc3ccc(O)cc3)CN3CCCC3CN3C(=S)NC[C@@H]3Cc3ccc(O)cc3)C[C@@H]2CC(C)C)cc1 (stereo partly drawn),?,-69.4,?,0,0
CCC(Sc1nc2ccncc2[nH]1)C(=O)Nc1cc(Cl)ccc1C (stereo not drawn),18.4µM,0,29.1µM,0,0
COC(CNS(=O)(=O)c1ccc(S(=O)(=O)NC2CC2)cc1)OC,0,0,0,0,0
Cc1nnc(NC(=O)Nc2cccc(Cl)c2)s1,13µM,0,?,0,0
Cc1cccc2cc(CN(CC3CCCO3)C(=O)c3ccco3)c(=O)[nH]c12 (stereo not drawn),0,0,0,0,0
COc1ccc(C2NC(C(=O)O)Cc3c2[nH]c2ccccc32)cc1CN1CCN(c2ccc(F)cc2)CC1 (stereo not drawn),0,0,0,0,0
O=C(NCCCc1ccccc1)c1cc(COc2ccc(F)cc2Cl)on1,?,?,21µM,0,0
CN(c1ccccc1)c1ccc(/C=C/[N+](=O)[O-])cc1,21µM,-107,23µM,5.8µM,5.2µM
O=C1NC(c2ccco2)Nc2sc3c(c21)CCN(Cc1ccccc1)C3 (stereo not drawn),16µM,0,23µM,0,0
CCc1nnc(SCc2nc(-c3ccccc3Cl)oc2C)c2cc3sc(C)cc3n12,0,-,?,-,-
COc1ccc(-n2nnnc2C2CCN(S(=O)(=O)c3cc(Cl)ccc3OC)CC2)cc1,18µM,-,13µM,-,-
O=C(c1cc2cc(Cl)ccc2[nH]1)N1CCN(c2ccc(F)cc2)CC1,0,-85,0,0,0
COc1ccc(C2=CC(c3sccc3C)n3nnnc3N2)cc1 (stereo not drawn),0,0,0,0,0
Cc1ccc(-c2nc(CS(=O)(=O)CC(=O)N3CCc4ccccc4C3)c(C)o2)cc1,20.6µM,0,18.4µM,0,0
COc1cccc(/C=N/NC(=O)c2cccc(N3CCCC3=O)c2)c1,0,0,0,0,0
SMILES,TDP1 cell noCPT,IL1B secr inh,TDP1 cell CPT,HT1080 IDH1KD tx,HT1080-NT tox
Cc1csc(NC(=O)c2ccc(Cn3nc(C)c(Br)c3C)o2)n1,20.6µM,-73.2,?,0,?
Cc1ccc(-c2nc(CS(=O)(=O)CC(=O)NCCc3ccccc3)c(C)o2)cc1,0,-,0,-,-
CN(C)S(=O)(=O)c1ccc(C(=O)NN2C(=O)NC3(CCCCC3)C2=O)cc1,0,0,0,0,0
Cc1cccc(NC(=O)CSc2nc3c(oc4ccccc43)c(=O)n2Cc2ccco2)c1,16.4µM,-,23.1µM,-,-
CCOC(=O)N1CCN(C(=O)/C(=C/c2ccc(Br)cc2)NC(=O)c2ccc(OC)cc2)CC1,?,0,?,0,0
Cc1ncc2c(c1CNS(=O)(=O)N(C)C)CCN(C(=O)c1ccc(-c3ccc(F)cc3)cc1)C2,?,-,0[9.04 µM],-,-
COc1ccc(N2C3=C(CC4=C2CCCC4=O)C(=O)CCC3)cc1,?,-94,?,0,0
COc1ccc(CCNc2nc(-c3ccc(O)cc3)cs2)cc1OC,16.4µM,-62.1,16.4µM,0,0
CSc1cccc(NC(=O)c2sc3nc4n(c(=O)c3c2C)CCC4)c1,0,?,?,0,0
Clc1ccc(CCNc2nc3ccccc3c3nc(-c4ccccc4)nn23)cc1,11.6µM,-,?,-,-
CCN(CC)c1ccc(NC(=O)c2ccc3c(c2)c(C)c(C)n3C)cc1,18µM,0,23µM,?,18µM
Cc1ccc2[nH]c3c(=O)n(CCN4CCNCC4)cnc3c2c1,0,0,0,0,0
O=C(CN1C(=O)NC2(CCCC2)C1=O)NNC(=O)c1ccc(F)cc1,0,0,0,0,0
COc1ccc(C(=O)NCC(c2ccc(N(C)C)cc2)N2CCc3ccccc32)cc1OC (stereo not drawn),6.5µM,-,5.2µM,-,-
COc1ccc2[nH]c3c(c2c1)CCN1C(=O)C(CC(=O)NC(C)(C)C)C[C@H](C(=O)N2CCOCC2)[C@@]31CCC1CCCC1 (stereo partly drawn),0,0,0,0,0
CCN(CC)CCNC(=O)c1ccc(Sc2ccc(Cl)cc2)c(NC(C)=O)c1,?,0,?,0,0
NC(=O)C1CCCNC1 (stereo not drawn),0,-57,0,0,?
N=c1n(Cc2ccc(Cl)cc2)c2ccccc2n1CC(O)COc1ccccc1 (stereo not drawn),8.2µM,-97,?,15µM,21µM
CCS(=O)(=O)Nc1ccc(C(=O)OC)cc1,0,0,0,0,0
CC1=C(C(=O)N2CCCCCC2)CC(CC(=O)NCCN2CCOCC2)C(=O)N1Cc1ccc(C(C)(C)C)cc1 (stereo not drawn),?,0,0,0,0
Cc1cc(O)c(C(C)C)cc1NC(=O)Nc1cccc2ccccc12,?,-66,0,0,0
COc1ccc(C2=CC(=O)C[C@H](c3ccc(F)cc3)C2)c(OC)c1,?,?,?,0,0
CC(C)c1ccc(/C=C/C(=O)Nn2cnnc2)cc1,0,-,0,0,0
CCOC(=O)c1cnc2ccc(C(=O)OC)cc2c1Nc1ccc2c(c1)OCCO2,?,0,?,0,0
CCN1CCN(CCCNC(=O)c2cc3c(=O)n(C)c4ccccc4c3s2)CC1,10.3µM,-,?,-,-
COc1ccc(N2CCN(C(=O)COC(=O)/C=C/c3ccc(C(F)(F)F)cc3)CC2)cc1,?,0,?,0,0
